# Results: PubChem BioAssay
# Target: Torsin-1A (Homo sapiens) (UniProt O14656)
# Assay: small-molecule binders of mutant TOR1A in lysate, primary screen, cell lysate, small-molecule microarray, COS7 lysate, 635/667 nm fluorescence (AID 1150);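 further: score pools 667 nm emission and signal to noise measuring lysate protein binding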
# Settings: COS7 hTOR1A mutant lysate, 635 nm fluorescence, higher = more signal
# Chain of Torsin-1A (Homo sapiens) (O14656 whole entry, looked up): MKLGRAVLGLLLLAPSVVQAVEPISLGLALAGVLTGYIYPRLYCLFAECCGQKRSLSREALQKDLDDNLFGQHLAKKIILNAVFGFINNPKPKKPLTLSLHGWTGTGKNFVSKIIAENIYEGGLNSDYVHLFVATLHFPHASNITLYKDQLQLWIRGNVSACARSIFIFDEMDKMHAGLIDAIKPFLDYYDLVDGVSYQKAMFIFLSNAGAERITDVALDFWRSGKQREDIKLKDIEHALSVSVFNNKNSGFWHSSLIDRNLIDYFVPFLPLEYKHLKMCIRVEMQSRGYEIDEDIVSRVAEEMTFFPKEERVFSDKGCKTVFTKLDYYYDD
row,SMILES,composite z-score
1,COc1cc(Cc2cc3c(c(CCc4ccccc4)n2)[Si](C(C)C)(C(C)C)O[C@H]3c2ccccc2)cc(OC)c1OC,-0.0236
2,C[C@]12C(=O)N(CCO)[C@@H]3C(=O)N(c4ccc(Cl)cc4)CC=CC31O[C@@H]1/C=C\CCCOC(=O)C12 (some centres not stated),-0.706
3,COc1cc2c(cc1O)C(C)N(Cc1sc3ccccc3c1Cl)CC2 (configuration not stated),-1.28
4,CN1C(=O)C2C=CC(C(O)c3ccc([N+](=O)[O-])cc3)N(Nc3ccccc3)C2C1=O (configuration not stated),0.317
5,COC(=O)[C@@]1(Cc2ccc(F)cc2)[C@H]2c3cc(C(=O)N(C)C)n(CCF)c3C[C@H]2CN1C(=O)c1ccccc1,0.606
6,O=C/C=C/c1ccc(-c2ccccc2)cc1,0.0552
7,C=C(C(=O)CC[C@@H](OC(=O)c1ccccc1-c1ccccc1C(=O)O)c1ccc(OCCO)cc1)C(C)C,0.261
8,COc1ccc(C#Cc2ccc3c(c2)[C@]2(C(=O)N3)[C@H](c3ccccc3OCCO)N3[C@H](c4ccccc4)[C@H](c4ccccc4)OC(=O)[C@H]3[C@@H]2C(=O)NC[C@H](O)c2ccccc2)cc1,0.701
9,O=C1NC(=O)C2C1C=CC(C(O)c1ccc(F)cc1)N2Nc1ccc(Cl)cc1Cl (configuration not stated),-0.348
10,C[C@@]1([C@@H](NS(=O)(=O)c2cccc3cccnc23)c2ccc(-c3ccccc3)cc2)C[C@H]1C1CCCCC1,0.0327
11,O=C1N(Cc2ccccc2)c2ccccc2C[C@@]12N=C(c1ccc(OCCCO)cc1)O[C@H]2c1ccccc1,0.318
12,COc1ccc(NN2C(C(O)c3ccccc3)C=CC3C(=O)N(C4CCCCC4)C(=O)C32)cc1 (configuration not stated),0.37
